Experimental data from PubChem BioAssay.
Several values for one entry are separate records, joined by “and”; a condition that tells them apart may be missing. Equal values may be shown once. Records with an inconclusive call do not appear. Some structures have more than one record in an assay (separate samples or runs), and their calls can disagree. Activity calls are given as the source filed them.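 How the source made its calls, unless noted: active means compound raises insulin release from rat beta cells at 5 mM glucose, no numeric limit stated; inactive means the rest.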

Assays:
[1] = stimulators of nuclear beta-catenin in C2C12, primary screen, imaging, WNT3A-conditioned medium, mouse C2C12, NPC library (AID 1117326; in the data active means nuclear beta-catenin stimulation mostly above about 4.2%, no sharp cut-off; inactive means mostly below about 10%; further: reference of the scale not given here); conditions: stronger effect = higher value
[2] = stimulators of insulin release from INS-1E, primary screen, cell-based, 5 mM glucose, NPC library (AID 1117329); conditions: rat INS-1E insulin secretion, at 10 µM, stronger effect = higher value; further: reference of the scale not given here
[3] = growth inhibition of GSK3B-pretreated HCT116 cells – cell-based, CellTiter-Glo, 0.2 to 20 µM (AID 1117336;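 active means compounds lowering colon cancer cell viability after pretreatment blocking the GSK3B kinase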); conditions: HCT116 viability after GSK3B inhibitor, at 20 µM, stronger effect = higher value
[4] = inhibition of endothelial tube formation, primary screen, imaging, VEGF stimulated, CD31 staining, tube area, NPC library (AID 1117340;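 active means compound that reduces growth-factor-driven endothelial tube area in a mixed cell culture, no cutoff stated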); conditions: VEGF-stimulated ADSC/ECFC co-culture, at 10 µM, stronger effect = higher value
[5] = glucagon-like peptide 1 release enhancers, primary assay, NCI-H716 cell line, NPC library (AID 1117341;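 active means compound raises GLP1 secretion from the human gut endocrine cells, with no numeric limit stated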; further: reference of the scale not given here); conditions: NCI-H716 cells, at 10 µM, stronger effect = higher value
[6] = HCT116 colon cancer cell growth inhibition, primary screen, CellTiter-Glo luminescence, NPC library (AID 1117342;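 active means compounds that lower survival of HCT116 colon cancer cells in the luminescence readout, no numeric limit stated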); conditions: at 20 µM (top of the series)
[7] = CellTiter-Glo luminescent readout of SW480 viability loss, NPC library primary (AID 1117343;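 active means compounds that lower viability of the colon cancer cells in the luminescence readout, with no numeric limit stated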); conditions: CellTiter-Glo luminescence; at 20 µM (top of the series) unless noted
[8] = decreased DLD-1 cellular survival, CellTiter-Glo luminescent readout, NPC compound collection, primary HTS (AID 1117346;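 active means compounds that lower survival of DLD-1 colon cancer cells in the luminescence readout, no cutoff given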); conditions: DLD-1 viability, CellTiter-Glo luminescence; at 20 µM (top of the series)
[9] = growth inhibition of DIPG glioma cells, dose response, cell-based, JHH-DIPG-1, MIPE4.0, CellTiter-Glo, qHTS (AID 1347062; cut-off not given, nearly all actives have AC50 up to about 27 µM;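 on AC50: cells exposed to compound for two days before readout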); conditions: JHH-DIPG-1 viability, CellTiter-Glo ATP luminescence
[10] = growth inhibition of DIPG glioma cells, dose response, cell-based, SU-DIPG-IV, MIPE4.0, CellTiter-Glo, qHTS (AID 1347063; cut-off not given, nearly all actives have AC50 up to about 30 µM;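 further: compound exposure lasted 48 hours before the viability readout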); conditions: SU-DIPG-IV viability, CellTiter-Glo ATP luminescence
[11] = SU-DIPG-VI glioma cell viability, MIPE4.0 library, CellTiter-Glo luminescence, qHTS (AID 1347066; cut-off not given, nearly all actives have AC50 up to about 30 µM;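 further: cells exposed to compound for 48 hours before readout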); conditions: CellTiter-Glo ATP luminescence
[12] = liver-stage malaria parasite growth inhibition, primary screen, cell-based, HepG2, luciferase luminescence, HepG2 viability (AID 624349; in the data active means parasite load remaining mostly below about 12%, no sharp cut-off; inactive means mostly above about 10%;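 further: 100% = mean of DMSO negative control wells on the same plate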); conditions: P. berghei liver stage in HepG2, luciferase luminescence, concentration not given here; parasite load remaining: stronger effect = lower value; viability: measured here: HepG2 viability without parasites
[13] = sensitizers of A549 cells to miR-34 induction, primary screen, imaging, A549 dox-inducible miR-34, nuclei and caspase counts (AID 1347080;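 active means compounds whose cell count with miR-34 switched on is under 0.7 times the count with it off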); conditions: A549 miR-34 inducible, Hoechst nuclei count, 48 h
[14] = survival rescue of mitochondrial mutant cells in low glucose, primary screen, MELAS cybrids, Rieske KO mouse fibroblasts, CellTiter-Glo (AID 1508586;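 active means mean z-score across replicates of 1.96 or higher in either the MELAS or the Rieske mutant cell line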;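 further: z relative to plate mean and SD of compound and empty wells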)
[15] = viability rescue of complex I mutant cybrids, primary screen, cell-based, galactose medium, ATP luminescence (AID 1645843;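 active means z-score of at least 1.8 in each of two replicates, scored against plate mean and spread of sample wells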;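 further: positive z means more ATP and so rescue of galactose-driven cybrid death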); conditions: complex I mutant cybrid cells, 72 h, stronger effect = higher value
[16] = viability loss in pontine glioma line – cell-based, SU-DIPG-XXV, MIPE5.0, CellTiter-Glo, qHTS, dose response (AID 1347065; cut-off not given, nearly all actives have AC50 up to about 26 µM;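 further: cells exposed to compound for 48 hours before ATP readout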); conditions: CellTiter-Glo ATP luminescence
[17] = JHH-DIPG-1 glioma cell viability, MIPE5.0 library, CellTiter-Glo luminescence, qHTS (AID 1347067; cut-off not given, nearly all actives have AC50 up to about 26 µM;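 further: cells exposed to compound for 48 hours before readout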); conditions: JHH-DIPG-1 glioma viability, CellTiter-Glo ATP luminescence
[18] = SU-DIPG-XXV glioma cell viability, MIPE5.0 library, qHTS (AID 1347068; cut-off not given, nearly all actives have IC50 up to about 30 µM)
[19] = phospholipid biosynthesis inhibitors in animal cells, primary screen, cell-based, LOPAC library, screen 4 (AID 1347384; call rule not given here); conditions: phospholipid biosynthesis inhibition screen, at 10 µM
[20] = stronger effect = lower value, cell number ratio, induced over uninduced
[21] = measured here: relative caspase fold change +Dox/-Dox
[22] = measured here: total cells with miR-34 induction, stronger effect = lower value
[23] = measured here: total cells without miR-34 induction
[24] = MELAS cybrid survival, CellTiter-Glo 48 h, stronger effect = higher value
[25] = Rieske KO mouse fibroblast survival, CellTiter-Glo 72 h

O=C(CS(=O)Cc1ccco1)NC/C=C\COc1cc(CN2CCCCC2)ccn1 (stereo not given)
nuclear beta-catenin stimulation ([1]; at 10 µM): -0.3% (inactive) | nuclear beta-catenin stimulation ([1]; stimulation, at 2 µM): -0.8% | insulin secretion stimulation [2]: 4% (inactive) | viability decrease [3]: -4.8% (inactive) | tube area decrease [4]: 8% (inactive) | GLP1 secretion stimulation [5]: -0.5% (inactive) | inhibition of viability [6]: 2.2% (inactive) | viability decrease (inhibition) [7]: -8.8% (inactive) | viability decrease (inhibition) [8]: 6.7% (inactive) | outcome [9]: inactive | outcome [10]: inactive | outcome [11]: inactive

COC(=O)N[C@H](C(=O)N[C@@H](Cc1ccccc1)[C@@H](O)CN(Cc1ccc(-c2ccccn2)cc1)NC(=O)[C@@H](NC(=O)OC)C(C)(C)C)C(C)(C)C
parasite load remaining [12]: 62.2% (inactive) | viability [12]: 276% | nuclear beta-catenin stimulation ([1]; at 10 µM): 2.9% (inactive) | nuclear beta-catenin stimulation ([1]; stimulation, at 2 µM): 0.8% | insulin secretion stimulation [2]: 2.15% (inactive) | viability decrease [3]: -7% (inactive) | tube area decrease [4]: 82.7% (active) | GLP1 secretion stimulation [5]: -0.7% (inactive) | inhibition of viability [6]: 5.8% (inactive) | viability decrease (inhibition) [7]: -2% (inactive) | viability decrease (inhibition) [8]: -6.7% (inactive) | outcome [9]: inactive | outcome [11]: inactive | fold change [13, 20]: 0.809 (inactive) | fold change [13, 21]: 0.911 | cell count [13, 22]: 8470 | cell count [13, 23]: 10500 | z-score [14, 24]: -0.0891 (inactive) | z-score [14, 25]: -1.39 | z-score [15]: 0.325 (inactive)

CCCCCCCCCCCCCCCCNc1ccc(C(=O)O)cc1
nuclear beta-catenin stimulation ([1]; at 10 µM): 11.3% (inactive) | nuclear beta-catenin stimulation ([1]; stimulation, at 2 µM): 1.2% | insulin secretion stimulation [2]: 4.2% (inactive) | viability decrease [3]: 68.9% (active) | tube area decrease [4]: 109% (active) | GLP1 secretion stimulation [5]: -2.9% (inactive) | inhibition of viability [6]: 45% (inactive) | viability decrease (inhibition) [7]: 72.6% (active) | viability decrease (inhibition) [8]: 61.9% (active) | fold change [13, 20]: 0.865 (inactive) | fold change [13, 21]: 0.501 | cell count [13, 22]: 4330 | cell count [13, 23]: 5010

COc1cc(NCc2ccc3nc(N)nc(N)c3c2C)cc(OC)c1OC
nuclear beta-catenin stimulation ([1]; at 10 µM): 40.4% (active) | nuclear beta-catenin stimulation ([1]; stimulation, at 2 µM): 71.7% | insulin secretion stimulation [2]: 3.6% (inactive) | viability decrease [3]: 105% (active) | tube area decrease [4]: 60.1% (active) | GLP1 secretion stimulation [5]: 2.9% (inactive) | inhibition of viability [6]: 94.9% (active) | viability decrease (inhibition) [7]: 142% (active) | viability decrease (inhibition) [8]: 70.6% (active) | AC50 [9]: 18.7 µM (active) | AC50 [16]: 2.95 µM (active) | AC50 [11]: 20.9 µM (active) | AC50 [17]: 2.63 µM (active)

C[C@]12CC[C@@H]3c4ccc(O)cc4C[C@@H](CCCCCCCCCS(=O)CCCC(F)(F)C(F)(F)F)[C@H]3[C@@H]1CC[C@@H]2O (stereo not given in full)
parasite load remaining [12]: 12.8% (inactive) | viability [12]: 121% | nuclear beta-catenin stimulation ([1]; at 10 µM): 1% (inactive) | nuclear beta-catenin stimulation ([1]; stimulation, at 2 µM): 0.4% | insulin secretion stimulation [2]: 5.1% (inactive) | viability decrease [3]: -4.5% (inactive) | tube area decrease [4]: 16.2% (inactive) | GLP1 secretion stimulation [5]: -2.7% (inactive) | inhibition of viability [6]: 49.8% (inactive) | viability decrease (inhibition) [7]: 54% (active) | viability decrease (inhibition) [8]: 18.9% (inactive) | outcome [9]: inactive | outcome [16]: inactive | outcome [11]: inactive | outcome [17]: inactive | outcome [18]: inactive | fold change [13, 20]: 0.987 (inactive) and 0.822 (inactive) | fold change [13, 21]: 1.73 and 1.2 | cell count [13, 22]: 7220 and 6230 | cell count [13, 23]: 7310 and 7580 | outcome [19]: inactive | z-score [14, 24]: -1.54 (inactive) and 0.0305 (inactive) | z-score [14, 25]: -0.225 and 1.88 | z-score [15]: 2.5 (active) and -0.155 (inactive)

O=C(O)c1cccc(-c2noc(-c3ccccc3F)n2)c1
nuclear beta-catenin stimulation ([1]; at 10 µM): 2.5% (inactive) | nuclear beta-catenin stimulation ([1]; stimulation, at 2 µM): 4.8% | insulin secretion stimulation [2]: 0% (inactive) | viability decrease [3]: 8.8% (inactive) | tube area decrease [4]: -5.7% (inactive) | GLP1 secretion stimulation [5]: 2.2% (inactive) | inhibition of viability [6]: 15.5% (inactive) | viability decrease (inhibition) [7]: 2.3% (inactive) | viability decrease (inhibition) [8]: -11% (inactive) | outcome [10]: inactive | outcome [11]: inactive | outcome [18]: inactive | fold change [13, 20]: 0.927 (inactive) | fold change [13, 21]: 0.71 | cell count [13, 22]: 10200 | cell count [13, 23]: 11000 | z-score [14, 24]: -0.357 (inactive) | z-score [14, 25]: 0.633

N[C@@H](COP(=O)(O)O)C(=O)O
nuclear beta-catenin stimulation ([1]; at 10 µM): 0.6% (inactive) | nuclear beta-catenin stimulation ([1]; stimulation, at 2 µM): 14.5% | insulin secretion stimulation [2]: 2% (inactive) | viability decrease [3]: -15.2% (inactive) | tube area decrease [4]: -20.7% (inactive) | GLP1 secretion stimulation [5]: -1% (inactive) | inhibition of viability [6]: 0% (inactive) | viability decrease (inhibition) [7]: -26.4% (inactive) | viability decrease (inhibition) [8]: -5.8% (inactive) | fold change [13, 20]: 1.04 (inactive) and 0.898 (inactive) | fold change [13, 21]: 1.02 and 0.718 | cell count [13, 22]: 10100 and 7700 | cell count [13, 23]: 9680 and 8570 | outcome [19]: inactive | z-score [15]: 0.485 (inactive)

O=C1NC(=O)[C@@]2(CCOc3ccc(F)cc32)N1
nuclear beta-catenin stimulation ([1]; at 10 µM): -1.1% (inactive) | nuclear beta-catenin stimulation ([1]; stimulation, at 2 µM): 0.6% | insulin secretion stimulation [2]: 1.1% (inactive) | viability decrease [3]: -5.9% (inactive) | tube area decrease [4]: -2.4% (inactive) | GLP1 secretion stimulation [5]: 0% (inactive) | inhibition of viability [6]: 4.6% (inactive) | viability decrease (inhibition) [7]: -5.9% (inactive) | viability decrease (inhibition) [8]: -7.9% (inactive) | fold change [13, 20]: 0.973 (inactive) | fold change [13, 21]: 1.69 | cell count [13, 22]: 9980 | cell count [13, 23]: 10300 | outcome [19]: inactive | z-score [15]: 0.695 (inactive)

NC1[C@H]2CN(c3nc4c(cc3F)c(=O)c(C(=O)O)cn4-c3ccc(F)cc3F)C[C@@H]12 (stereo not given in full)
nuclear beta-catenin stimulation ([1]; at 10 µM): -0.6% (inactive) | nuclear beta-catenin stimulation ([1]; stimulation, at 2 µM): 0.5% | insulin secretion stimulation [2]: 17.5% (inactive) | viability decrease [3]: 64.3% (active) | tube area decrease [4]: 26.1% (inactive) | GLP1 secretion stimulation [5]: -0.1% (inactive) | inhibition of viability [6]: 58.4% (active) | viability decrease (inhibition) [7]: 82.9% (active) | viability decrease (inhibition) [8]: 58.6% (active) | fold change [13, 20]: 1.35 (inactive) | fold change [13, 21]: 1.08 | cell count [13, 22]: 3150 | cell count [13, 23]: 2330 | outcome [19]: inactive | z-score [15]: 2.21 (active)

Nc1c(CC(=O)O)cccc1C(=O)c1ccccc1
nuclear beta-catenin stimulation ([1]; at 10 µM): 0.8% (inactive) | nuclear beta-catenin stimulation ([1]; stimulation, at 2 µM): 0.5% | insulin secretion stimulation [2]: -0.2% (inactive) | viability decrease [3]: -2.3% (inactive) | tube area decrease [4]: -6.1% (inactive) | GLP1 secretion stimulation [5]: 2.5% (inactive) | inhibition of viability [6]: 0.4% (inactive) | viability decrease (inhibition) [7]: 0.2% (inactive) | viability decrease (inhibition) [8]: -11.2% (inactive) | fold change [13, 20]: 0.914 (inactive) | fold change [13, 21]: 0.966 | cell count [13, 22]: 7840 | cell count [13, 23]: 8580 | z-score [14, 24]: -0.237 (inactive) | z-score [14, 25]: -0.172
